Measured values as given in PubChem BioAssay (NCATS).
Several values for one entry are separate records, joined by “and”; a condition that tells them apart may be missing. Identical values can stand only once. Results filed as inconclusive are left out. Some structures have more than one record in an assay (separate samples or runs), and their calls can disagree. Activity calls are given as the source filed them. Calls come from the whole dose curve; as a rule, active = well fitted inhibition curve with a large enough effect; inconclusive = small, poorly fitted or top-dose-only effect; inactive = no such curve, though single readings can be large or run the other way.

These compounds were tested against M-phase phosphoprotein 8 (Homo sapiens) (UniProt Q99549) (assay: qHTS Validation Assay for Inhibitors for MPP8 Chromodomain Interactions with Methylated Histone Tails (AID 488949; note: nearly all actives have a fitted effect of over 55% in size; for activity change, negative = inhibition: top concentration of the series differs between compounds)). Conditions: AlphaScreen MPP8 binding to H3K9me3 peptide; series mostly up to 57.1 µM; activity change, negative = inhibition: at the top concentration.
Sequence of M-phase phosphoprotein 8 (Homo sapiens) (Q99549 whole entry, looked up): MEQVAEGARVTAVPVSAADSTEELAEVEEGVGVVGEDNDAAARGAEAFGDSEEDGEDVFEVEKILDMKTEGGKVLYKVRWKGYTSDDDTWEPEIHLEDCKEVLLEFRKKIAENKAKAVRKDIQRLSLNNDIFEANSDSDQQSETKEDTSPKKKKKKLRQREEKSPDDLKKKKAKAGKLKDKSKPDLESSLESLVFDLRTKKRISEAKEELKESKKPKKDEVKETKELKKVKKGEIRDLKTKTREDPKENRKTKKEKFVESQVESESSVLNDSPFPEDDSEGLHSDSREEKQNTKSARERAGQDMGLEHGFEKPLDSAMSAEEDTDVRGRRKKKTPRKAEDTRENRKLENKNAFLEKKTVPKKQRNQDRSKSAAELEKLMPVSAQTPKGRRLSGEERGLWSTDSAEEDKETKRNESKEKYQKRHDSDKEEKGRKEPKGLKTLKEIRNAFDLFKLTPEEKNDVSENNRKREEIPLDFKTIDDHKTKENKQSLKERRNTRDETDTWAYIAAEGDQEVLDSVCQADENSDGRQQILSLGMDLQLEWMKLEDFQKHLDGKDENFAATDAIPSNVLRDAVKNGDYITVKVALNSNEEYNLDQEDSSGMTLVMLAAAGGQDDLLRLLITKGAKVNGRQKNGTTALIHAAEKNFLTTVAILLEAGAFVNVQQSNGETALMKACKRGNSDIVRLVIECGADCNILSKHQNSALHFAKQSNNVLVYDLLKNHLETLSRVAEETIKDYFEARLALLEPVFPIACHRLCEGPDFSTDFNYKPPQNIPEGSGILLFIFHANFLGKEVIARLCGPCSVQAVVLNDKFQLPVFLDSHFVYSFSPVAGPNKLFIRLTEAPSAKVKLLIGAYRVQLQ
Excerpt: As our understanding of epigenetics expands, it is becoming clear that players in this field are potential targets for drug development. This area of epigenetic therapy has established applications for the treatment of cancer and neurological diseases. We have been involved in this field for a number of years and have performed high-throughput screens to identify the first small molecule inhibitors of protein methyltransferases. These methyltransferases target multiple substrates, and thus regulate many arms of an epigenetic pathway. The methylation of different substrates often generates docking sites for effector proteins that harbor binding domains (chromo, tudor, PHD, MBT and ANK repeats). It has been proposed that the binding sites generated for different proteins by these post-translational modifcations mediate downstream effects on chromatin. Consistent with this theory, di- and tri-methylation of histone H3K9 facilitates the binding of heterochromatin protein HP1. The HP1 protein harbors a chromodomain that is responsible for the methyl-dependent interaction between HP1 and lysine 9 of histone H3. HP1 was first described in flies as a heterochromatin associated protein that can regulate gene silencing. It harbors a chromodomain that binds H3K9me3. In addition, it harbors a chromoshadow domain that interacts with a large number of proteins that are involved in heterochromatin formation and gene repression. There are three highly related HP1 isoforms. All three variants are associated with pericentric heterochromatin and it is not clear whether they have specific or redundant functions. MPP8 is also involved in the repression of gene in euchromatic regions (unpublished data) and like HP1 its chromodomain binds H3K9me3. MPP8 harbors an ankyrin repeat region that is likely involved in binding and recruiting interacting proteins with transcriptional repressive function, much like the chromoshadow domain of HP1 does. We hypothesize that by inhibiting specific protein-protein interactions we will be able to develop compounds that block a single arm of an epigenetic pathway. The specificity attained by blocking a single protein-protein interaction will be far greater than that attained by blocking the enzyme that regulates one of many interactions. Low-affinity protein-protein interactions (Kd in the single- to double-digit micromolar range) such as those discussed here have been very difficult to assay by traditional techniques such as fluorescence polarization or fluorescence resonance energy transfer. We have developed a sensitive chemiluminescence-based assay (Quinn, et al. 2009), which serves as the starting point for this project. The following is a validation assay to identify lead compounds that can block methyl-dependent protein-protein interactions (specifically MPP8), which can be used as probes to analyze these methyl-driven interactions and perhaps even developed into targeted epigenetic therapies. Assay Provider: Mark T. Bedford, MD Anderson Screening Center PI: Austin, C.P. Screening Center: NIH Chemical Genomics Center [NCGC]
To each well, 2 uL of MPP8 protein (final 50 nM) and 1 uL biotinylated histone peptide trimethylated at Lys9 [b-H3(1-18)K9me3] (final 50 nM) was added in 1x PBS buffer, pH 7.4, containing 0.01% Tween-20 using a nanoliter dispenser. Formation of a protein-peptide complex proceeded at room temperature for 30 min. A Kalypsys pin-tool was employed to transfer 23 nL of library compound solution in DMSO to each well. Aurintricarboxylic acid (ATA) was used as an intraplate control with a 12-point titration in duplicate. Following a 30 min incubation of the protein-peptide complex with compounds at room temperature, a mixture of 40 ug/mL each streptavidin-coated donor and nickel chelate acceptor AlphaScreen beads (final 10 ug/mL) was added in a 1 uL dispense for a final volume of 4 uL. Plates were incubated protected from the light for 30 min at room temperature. […]
% is set by controls: 0 for no effect and ±100 for the full control effect; potency is the fitted concentration of half-maximal effect.

Row | SMILES | activity change, negative = inhibition | Potency
1 | CCc1c(C(=O)NCCc2ccc(N3CCCCC3)cc2)[nH]c2ccc(Cl)cc12 | 0.852% (inactive) | 
2 | NC(=O)C(=O)O |  | inactive
3 | CN(C)CCCO[C@@H]1[C@H]2OC(C)(C)O[C@H]2O[C@@H]1[C@H](O)CO | -0.0263% (inactive) | 
4 | O=C1/C(=C/c2ccsc2)CC/C1=C\c1cccs1 | -8.39% (inactive) | 
5 | CC1CN(S(=O)(=O)c2cccc3cnccc23)CCN1 (stereo not given) |  | inactive
6 | CCOC(=O)N1CCN(/[N+]([O-])=N/Oc2ccc([N+](=O)[O-])cc2[N+](=O)[O-])CC1 | -5.72% (inactive) | 
7 | O=C(Nc1cccc(C(=O)Nc2ccc(S(=O)(=O)O)c3cc(S(=O)(=O)O)cc(S(=O)(=O)O)c23)c1)Nc1cccc(C(=O)Nc2ccc(S(=O)(=O)O)c3cc(S(=O)(=O)O)cc(S(=O)(=O)O)c23)c1 |  | 31.6 µM (active) and 9.47 µM (active)
8 | Cc1ccc(O)c(N=Nc2ccccc2)n1 |  | 39.8 µM (active) and inactive
9 | Cn1ncc(S(=O)(=O)Cc2ccccc2)c(Br)c1=O | -5.7% (inactive) | 
10 | O=c1[nH]c2cc(Cl)c(Cl)cc2[nH]c1=O |  | inactive
11 | C[C@@H](CN1CCC(Cc2ccccc2)CC1)[C@@H](O)c1ccc(O)cc1 |  | inactive
12 | Cc1nc2sccn2c(=O)c1CCN1CCC(=C(c2ccccc2)c2ccc(F)cc2)CC1 | 1.63% (inactive) | 
13 | O=[N+]([O-])c1ccc2c(c1)S(=O)(=O)C=C2 | 2.88% (inactive) | 
14 | CCCCCCCCCCCCCCCCCC(=O)NCC(COP(=O)([O-])OCC[N+](C)(C)C)OCC (stereo not given) | 16.5% (inactive) | 
15 | CCCN(CC1CC1)c1nc(C)nc(Nc2c(Cl)cc(Cl)cc2Cl)c1Cl |  | inactive
16 | OCC1O[C@H](O)C(Cl)C(O)C1O (stereo not given in full) |  | inactive
17 | Cc1ccccc1CNc1ncnc2c1ncn2C1OC(CO)C(O)C1O (stereo not given) |  | inactive
18 | CNC(=O)[C@H]1O[C@@H](n2cnc3c(NCc4ccc(N)cc4)ncnc32)[C@H](O)[C@@H]1O | -5.95% (inactive) | 
19 | C#CCN1C(C)=C(C(=O)OC)C(c2cccc([N+](=O)[O-])c2)C(C(=O)OCC)=C1C (stereo not given) | -7.84% (inactive) | 
20 | CSc1ccccc1N1CCN(CCCCCC(=O)NC2CCCc3ccccc32)CC1 (stereo not given) | -5.33% (inactive) | 

Row | SMILES | activity change, negative = inhibition | Potency
21 | Fc1ccc(C(OCCCc2cnc[nH]2)c2ccc(F)cc2)cc1 |  | 50.1 µM (active)
22 | Nc1ncnc2c1ncn2[C@@H]1O[C@H](COP(=O)(O)OP(=O)(O)OP(=O)(O)OP(=O)(O)OC[C@@H]2O[C@H](n3cnc4c(N)ncnc43)[C@@H](O)[C@H]2O)[C@@H](O)[C@H]1O | 11.4% (inactive) | 
23 | NC(N)=NC(=O)c1nc(Cl)c(N2CCCCCC2)nc1N |  | 44.7 µM (active) and inactive
24 | NCCNC(=O)c1ncsc1-c1cccc(F)c1 |  | inactive
25 | O=C(O)/C=C/C(O)c1ccc(Cl)cc1 (stereo not given) |  | inactive
26 | CN(C)c1nc2c(Br)c(Br)c(Br)c(Br)c2[nH]1 |  | inactive
27 | OC[C@H]1O[C@@H](n2cnc3c(NC4CCCCC4)ncnc32)[C@H](O)[C@@H]1O |  | inactive
28 | O=C(O)CC1CCCc2ccccc2C1O (stereo not given) |  | inactive
29 | CC(C)(C)NCC(O)COc1nsnc1N1CCOCC1 (stereo not given) | 17.9% [at 114 µM] (inactive) | 
30 | CC[C@@H](C)[C@H]1O[C@]2(CC[C@H]1C)C[C@@H]1C[C@@H](CC=C(C)[C@@H](O[C@H]3C[C@H](OC)[C@@H](O[C@H]4C[C@H](OC)[C@@H](O)[C@H](C)O4)[C@H](C)O3)[C@@H](C)C=CC=C3CO[C@@H]4[C@H](O)C(C)=C[C@@H](C(=O)O1)[C@]34O)O2 | 8.79% (inactive) | 
31 | O=C(O)c1cc(=O)c2ccccc2[nH]1 |  | inactive
32 | CC(C)NCC(O)COc1cccc2ccccc12 (stereo not given) | -3.52% (inactive) | 
33 | COc1ccc2c(c1)CCC1C2CC[C@@]2(C)C1CC[C@@H]2NCCCCCCN1C(=O)CCC1=O (stereo not given in full) | 15% (inactive) | 
34 | CCCn1c(=O)c2[nH]c(-c3ccc(OCC(=O)NCCN)cc3)nc2n(CCC)c1=O |  | inactive
35 | NCCCCCCCCCCN |  | inactive
36 | CO/S(=N\S(=O)(=O)c1ccc(Cl)cc1)c1ccc([N+](=O)[O-])cc1 (stereo not given) | 14.6% (inactive) | 
37 | NCCSSCCN |  | 79.4 µM (active) and inactive
38 | CCCCCCCCCCCCCCCCCCNC(=O)OCC(COP(=O)([O-])OCC[n+]1ccsc1)OC (stereo not given) |  | inactive
39 | C=CC(N)CCC(=O)O (stereo not given) |  | inactive
40 | CC(=O)N[C@H](C(=O)O)C(C)(C)SN=O |  | inactive
